Measured values from PubChem BioAssay (Tox21).
Results filed as inconclusive are left out. Active and inactive are the calls of the source. The call rests on the fitted dose curve; in most records, active means well fitted activation curve with a large enough effect in the signal ratio in the repeat runs (not every such curve was filed as active); inconclusive means weak or mixed curves; inactive means flat fitted curve, though single readings scatter; the % refers to the signal ratio.

assay: qHTS assay to identify small molecule agonists of the hypoxia (HIF-1) signaling pathway (AID 1224846); details: HRE-bla ME-180 cells, beta-lactamase ratio, 17 h; series mostly up to 76.8 µM; activation: at the top concentration
Source text: U.S. Tox21 Program National Center for Advancing Translational Sciences [NCATS] NIH Chemical Genomics Center [NCGC] U.S. Environmental Protection Agency [EPA] National Institutes of Environmental Health Sciences [NIEHS] National Toxicology Program [NTP] U.S. Food and Drug Administration [FDA] Tox21 Assay Overview: Hypoxia-inducible factor-1 (HIF-1) is the major hypoxia-regulated transcription factor that controls cellular responses to low oxygen concentration. HIF-1 is composed of two subunits: hypoxia responsive HIF-1-alpha and constitutively expressed HIF-1-beta, which is also known as aryl hydrocarbon receptor nuclear translocator. During hypoxic conditions, HIF-1-alpha heterodimerizes with HIF-1-beta and translocates into the nucleus where the HIF-1 complex binds to the hypoxia-response element (HRE) and activates expression of target genes such as VEGF (vascular endothelial growth factor). The HIF-1 pathway is essential to normal growth and development, and is involved in the pathophysiology of cancer, inflammation, and ischemia. Using a beta-lactamase reporter-gene under control of the hypoxia response element, a cell-based assay [CellSensor(TM) HRE-bla ME-180 from Life Technologies, Carlsbad, CA] was used to measure hypoxia-induced signaling. Tox21 10K library compounds were measured for their ability to induce the reporter gene activity.
Tox21 Assay Protocol Summary: HRE-bla ME-180 cells were dispensed at 2,000 cells per well in 6 uL of assay medium containing 0.5% dialyzed FBS into black wall/clear-bottom 1536-well plates using a Multidrop Combi (Thermo Scientific, Waltham, MA) dispenser. After the assay plates were incubated at 37C and 5% CO2 for 5 hrs, 23 nL of compounds dissolved in DMSO, positive controls or DMSO only was transferred to each well of the assay plate using a Pintool station (Kalypsys, San Diego, CA). The assay plates were incubated at 37C and 5% CO2 for 17 hrs. One uL of LiveBLAzerTM B/G FRET substrate (CCF4-AM) (Life Technologies) was added to each well using a Flying Reagent Dispenser (Aurora Discovery, San Diego, CA).
On the % scale 0 is the no-effect control and ±100 the full control effect.

SMILES | activation | outcome
CC(=O)C(C)(C)C | -0.716% (inactive) | 
CCC(Br)(CC)C(=O)NC(N)=O | 0% (inactive) | 
Nc1ccc([N+](=O)[O-])cc1[N+](=O)[O-] | 0.041% (inactive) | 
Cc1ccc(-c2c(Cl)nc(C#N)n2S(=O)(=O)N(C)C)cc1 | 3.98% (inactive) | 
CCCCc1c(C)nc(NCC)nc1OS(=O)(=O)N(C)C | 0.544% (inactive) | 
CCn1cc[n+](C)c1 |  | inactive
CCOC(=O)CBr | 0.0604% (inactive) | 
COc1ccc(-c2ccccc2)cc1NNC(=O)OC(C)C | 3.17% (inactive) | 
CNP(=O)(OC)Oc1ccc(C(C)(C)C)cc1Cl (stereo not given) | 0.54% (inactive) | 
CCCCN(N=O)C(=N)N[N+](=O)[O-] | -0.977% (inactive) | 
CO[C@@H]1[C@H](OC(=O)NC(=O)CCl)CC[C@]2(CO2)[C@H]1[C@@]1(C)O[C@@H]1CC=C(C)C | -0.119% [at 15.8 µM] (inactive) | 
CCCCC(CC)COP(=O)(Oc1ccccc1)Oc1ccccc1 (stereo not given) | 2.58% (inactive) | 
O=C1C(=O)c2cccc3cccc1c23 | 0.898% (inactive) | 
O=S(=O)(O)C(F)(F)C(F)(F)C(F)(F)C(F)(F)F | -0.714% (inactive) | 
O=C(NCc1cccnc1)Nc1ccc([N+](=O)[O-])cc1 | 0.0793% (inactive) | 
CCCC(Cn1cncn1)c1ccc(Cl)cc1Cl (stereo not given) | 2.55% (inactive) | 
CC(C)O.CC(C)O.OCCN(CCO)CCO.OCCN(CCO)CCO.[Ti] | 0.393% (inactive) | 
CCOP(=O)(OCC)O/C(=C/Cl)c1ccc(Cl)cc1Cl | 3.9% (inactive) | 
CN(N=O)c1ccc([N+](=O)[O-])cc1 | -1.4% (inactive) | 
CCOC(=O)COc1cc(-c2nn(C)c(OC(F)F)c2Cl)c(F)cc1Cl | -0.961% (inactive) | 

SMILES | activation | outcome
N#C/C(N)=C(/N)C#N | 1.44% (inactive) | 
C[C@H]1CNCCc2ccc(Cl)cc21 | 0.775% [at 35.5 µM] (inactive) | 
Nc1nc(N)nc(N)n1 | 0.0404% (inactive) | 
CC(O)(CS(=O)(=O)c1ccc(F)cc1)C(=O)Nc1ccc(C#N)c(C(F)(F)F)c1 (stereo not given) | -0.297% [at 35.5 µM] (inactive) | 
Sc1ccccc1Cl | 0.0337% [at 35.5 µM] (inactive) | 
C/C(=C\c1ccccc1)[N+](=O)[O-] | 2.11% (inactive) | 
O=C1NCN(c2ccccc2)C12CCN(CCCOc1ccc(F)cc1)CC2 | 0.592% [at 35.5 µM] (inactive) | 
CC1Sc2c(C(=O)O)c(=O)c3cc(F)c(N4CCNCC4)cc3n21 (stereo not given) | -0.596% [at 35.5 µM] (inactive) | 
COc1nn(CSP(=S)(OC)OC)c(=O)s1 | -1.14% (inactive) | 
C=CCC1([C@H](C)CCC)C(=O)NC(=O)NC1=O | -0.732% (inactive) | 
CC[C@H]1C[C@H]2[C@@H]3CCC4=CC(=O)CC[C@@H]4[C@H]3CC[C@]2(C)[C@H]1O | 0.848% [at 35.5 µM] (inactive) | 
COC(N)=O | -1.65% (inactive) | 
CC(C)(C)C(O)C(Oc1ccc(Cl)cc1)n1cncn1 (stereo not given) | -1.9% (inactive) | 
CCCCCC[N+](=O)[O-] | -0.0202% (inactive) | 
CCN(C)N=O | -0.102% (inactive) | 
CC1CC(CC2CCC(N)C(C)C2)CCC1N (stereo not given) | 0.0543% (inactive) | 
CCCN(CC1CC1)c1c([N+](=O)[O-])cc(C(F)(F)F)cc1[N+](=O)[O-] | 0.22% (inactive) | 
O=C(O)C(F)(F)C(F)(F)C(F)(F)C(F)(F)C(F)(F)C(F)(F)C(F)(F)C(F)(F)C(F)(F)C(F)(F)F | -1.49% (inactive) | 
Cc1c(F)c(F)c(COC(=O)C2C(/C=C(\Cl)C(F)(F)F)C2(C)C)c(F)c1F (stereo not given) | 2.47% (inactive) | 
CC(=O)CCC(C)=O | 1.1% (inactive) | 
